Like-named read-outs stand apart in the source and are kept apart here.
Experiments:
TAK1 = tested on: T1, TAK1; conditions: concentration: 1 μM, replicates: in singlicate; n = 1
T1 construct: gene MAP3K7

TAOK1 = conditions: concentration: 1 μM, replicates: in singlicate; n = 1
TAOK2 = conditions: concentration: 1 μM, replicates: in singlicate; n = 1
TAOK3 = conditions: concentration: 1 μM, replicates: in singlicate; n = 1
TBK1 = conditions: concentration: 1 μM, replicates: in singlicate; n = 1
TEC = conditions: concentration: 1 μM, replicates: in singlicate; n = 1
TESK1 = conditions: concentration: 1 μM, replicates: in singlicate; n = 1
TGFBR1 = conditions: n = 1
TGFBR2 = conditions: concentration: 1 μM, replicates: in singlicate; n = 1
TIE1 = conditions: concentration: 1 μM, replicates: in singlicate; n = 1
[1] = concentration: 1 μM, replicates: in singlicate
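Further: KINOMEscan kinase panel screen.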

SMILES | %Inh (TAK1) | %Inh (TAOK1) | %Inh (TAOK2) | %Inh (TAOK3) | %Inh (TBK1) | %Inh (TEC) | %Inh (TESK1) | %Inh (TGFBR1; [1]) | %Inh (TGFBR2) | %Inh (TIE1) | %Inh (TGFBR1; 1 µM)
Cl.c1ccc(Cn2cnc3cc(Nc4ncnc5ccccc45)ccc32)cc1 [GW272142] | 0% | 0% | 0% | 0% | 7% | 11% | 1% | 6% | 0% | 48% | 
O=C(Nc1n[nH]c2nc(-c3ccccc3)c(Cl)cc12)C1CC1 [SB-734909] | 8% | 0% | 0% | 0% | 38% | 0% | 6% | 0% | 0% | 0% | 
COc1ccc(-n2cnc3c(N)ncnc32)cc1 [SKF-97236] | 30% | 20% | 1% | 21% | 9% | 0% | 3% | 0% | 23% | 23% | 
CN1C(=O)C(Nc2ccccc2)=C(c2ccccc2)C1=O [SB-300079] | 0% | 0% | 34% | 0% | 21% | 0% | 2% | 22% | 0% | 0% | 
O=c1cc(N2CCOCC2)nc2n(Cc3ccc(F)c(Cl)c3)ccn12 [GSK2297099] | 2% | 0% | 0% | 0% | 17% | 12% | 12% | 35% | 0% | 0% | 
COC(=O)c1c(-c2ccccc2)c2cc(Br)ccc2c(=O)n1Cc1ccc(S(C)(=O)=O)cc1 | 39% | 0% | 0% | 0% | 19% | 25% | 22% | 4% | 0% | 21% | 
COc1cc(Nc2nccc(N3CCC(NC(=O)C4COc5ccccc5O4)C3)n2)cc(OC)c1OC (stereo not shown) [GSK1379761] | 7% | 11% | 0% | 5% | 0% | 0% | 33% | 12% | 0% | 17% | 
CCC(=O)c1c(-c2ccccc2)c2cc(Cl)ccc2c(=O)n1Cc1cc(S(C)(=O)=O)n(CC(F)F)n1 | 0% | 8% | 11% | 0% | 24% | 0% | 11% | 7% | 0% | 0% | 
COc1ccc(-c2cc3c(C)nc(N)nc3n([C@H]3CC[C@H](OCCO)CC3)c2=O)cn1 | 19% | 0% | 0% | 0% | 6% | 0% | 6% | 0% | 3% | 0% | 
Nc1nc(-c2ccccc2F)c(-c2ccnc3ccccc23)s1 [GW560459] | 0% | 0% | 0% | 0% | 20% | 0% | 12% | 16% | 0% | 0% | 
O=C(Nc1n[nH]c2nc(-c3ccccc3)c(Br)cc12)C1CC1 [SB-708998] | 0% | 9% | 0% | 16% | 4% | 0% | 7% | 0% | 6% | 14% | 
Cc1cccc(-c2cc(-c3c[nH]nc3-c3ccccn3)ccn2)c1 [GW679395] | 0% | 0% | 0% | 0% | 12% | 0% | 9% |  | 0% | 0% | 57%
Cc1ccccc1COc1cc(-n2cnc3cc(Cl)ccc32)sc1C(N)=O [GW813349] | 0% | 0% | 3% | 0% | 22% | 0% | 7% | 28% | 0% | 11% | 
COc1cc2nccc(Nc3cccc(Oc4ccccc4)c3)c2cc1OC.Cl [GW284543] | 0% | 0% | 0% | 0% | 0% | 45% | 3% | 41% | 0% | 9% | 
COc1cccc(C2=C(N(C)c3ccccc3)C(=O)NC2=O)c1 [SB-334865] | 0% | 0% | 0% | 0% | 3% | 2% | 24% | 29% | 10% | 0% | 
Cl.NS(=O)(=O)c1cccc(Nc2cc(-c3ccc(F)cc3)n[nH]2)c1 [GW824645] | 0% | 0% | 36% | 13% | 35% | 0% | 6% | 23% | 1% | 0% | 
CC(C)(C)c1ccc(C(=O)Nc2cn3cc(-c4ccccc4)ccc3n2)cc1 | 0% | 0% | 4% | 0% | 38% | 19% | 8% | 0% | 8% | 0% | 

SMILES | %Inh (TAK1) | %Inh (TAOK1) | %Inh (TAOK2) | %Inh (TAOK3) | %Inh (TBK1) | %Inh (TEC) | %Inh (TESK1) | %Inh (TGFBR1; [1]) | %Inh (TGFBR2) | %Inh (TIE1) | %Inh (TGFBR1; 1 µM)
CCn1c(-c2nonc2N)nc2ccccc21 [SB-693162/GW549034] | 33% | 0% | 0% | 3% | 34% | 0% | 14% | 53% | 0% | 56% | 
Cc1nnc(-c2ccc(C)c(-c3ccc(C(=O)O)cc3)c2)o1 [GW608005] | 0% | 0% | 0% | 2% | 2% | 0% | 0% | 0% | 0% | 15% | 
Cc1c(Cn2c(C)nn3c(=O)cc(N4CCO[C@H](C)C4)nc23)cccc1C(F)(F)F [GSK2373690] | 0% | 0% | 9% | 0% | 1% | 0% | 34% | 0% | 4% | 10% | 
Nc1nc(N)c2nc(-c3ccccc3)[nH]c2n1 [SKF-12778] | 4% | 16% | 0% | 17% | 16% | 7% | 12% | 0% | 3% | 26% | 
COc1cc(Nc2ccnc3ccc(C(F)(F)F)cc23)cc(OC)c1OC [GW577382] | 0% | 0% | 0% | 0% | 4% | 0% | 52% | 8% | 9% | 0% | 
Fc1cccc(CSc2nnc(-c3ccc4c(c3)CCO4)o2)c1 | 32% | 0% | 0% | 0% | 19% | 20% | 0% | 11% | 28% | 8% | 
CCC(=O)c1c(-c2ccccc2)c2cc(Cl)ccc2c(=O)n1Cc1cc(S(C)(=O)=O)n(CC(N)=O)n1 | 0% | 0% | 15% | 0% | 12% | 0% | 0% | 0% | 0% | 0% | 
CCc1ccc(-c2ccc3c(c2)-c2nn(C)cc2S(=O)(=O)N3C)cc1 | 0% | 0% | 37% | 0% | 0% | 0% | 2% | 1% | 0% | 0% | 
O=C(Nc1n[nH]c2cc(-c3ccccc3F)ccc12)C1CC1 [SB-733371] | 0% | 52% | 19% | 24% | 0% | 0% | 1% | 0% | 0% | 0% | 
CCC(=O)c1c(-c2ccccc2)c2cc(Cl)ccc2c(=O)n1Cc1cc(S(C)(=O)=O)n(CCC(C)(C)O)n1 | 31% | 9% | 0% | 0% | 20% | 6% | 21% | 6% | 19% | 16% | 
COc1cc2ncn(-c3cc(OCCCc4ccccc4)c(C(N)=O)s3)c2cc1OC [GSK205189] | 0% | 0% | 0% | 0% | 15% | 0% | 4% | 0% | 0% | 22% | 
COc1cc(Nc2nccc(N3CCC(NC(=O)C(C)c4ccc(Cl)cc4)C3)n2)cc(OC)c1OC (stereo not shown) [GSK1379757] | 0% | 0% | 0% | 0% | 14% | 0% | 27% | 0% | 0% | 10% | 
COc1cc2ncn(-c3cc(OCc4ccncc4Br)c(C(N)=O)s3)c2cc1OC [GW854278] | 0% | 4% | 0% | 0% | 24% | 2% | 26% | 17% | 0% | 31% | 
COC(=O)c1c(-c2ccccc2)c2cc(Br)ccc2c(=O)n1Cc1ccc(NC(=O)CCC(=O)O)cc1 | 19% | 0% | 0% | 0% | 22% | 10% | 39% | 10% | 0% | 0% | 
O=C(NCCNc1ccnc(Nc2ccc(F)cc2)n1)Nc1ccc2c(c1)OCO2 [GSK1379882] | 0% | 0% | 0% | 0% | 30% | 4% | 96.3% | 0% | 0% | 0% | 
COc1ccc(Nc2nccc(N3CCC(NS(=O)(=O)c4ccc(NC(C)=O)cc4)C3)n2)cc1 (stereo not shown) [GSK1379729] | 0% | 2% | 0% | 2% | 11% | 3% | 16% | 7% | 7% | 20% | 
COC(=O)c1c(-c2ccccc2)c2cc(C)ccc2c(=O)n1Cc1ccccc1 | 0% | 0% | 0% | 0% | 0% | 1% | 0% | 0% | 0% | 0% | 

From paper PMC5540273 (PLoS ONE, 2017)
